Anthrax LF prot – inhibitors of Bacillus anthracis lethal factor protease; inhibition, % at 10 µM; multiplex microsphere protease cleavage assay, LF; hit rate 0.12% among 360,000
Target sequence (P15917 whole entry, looked up): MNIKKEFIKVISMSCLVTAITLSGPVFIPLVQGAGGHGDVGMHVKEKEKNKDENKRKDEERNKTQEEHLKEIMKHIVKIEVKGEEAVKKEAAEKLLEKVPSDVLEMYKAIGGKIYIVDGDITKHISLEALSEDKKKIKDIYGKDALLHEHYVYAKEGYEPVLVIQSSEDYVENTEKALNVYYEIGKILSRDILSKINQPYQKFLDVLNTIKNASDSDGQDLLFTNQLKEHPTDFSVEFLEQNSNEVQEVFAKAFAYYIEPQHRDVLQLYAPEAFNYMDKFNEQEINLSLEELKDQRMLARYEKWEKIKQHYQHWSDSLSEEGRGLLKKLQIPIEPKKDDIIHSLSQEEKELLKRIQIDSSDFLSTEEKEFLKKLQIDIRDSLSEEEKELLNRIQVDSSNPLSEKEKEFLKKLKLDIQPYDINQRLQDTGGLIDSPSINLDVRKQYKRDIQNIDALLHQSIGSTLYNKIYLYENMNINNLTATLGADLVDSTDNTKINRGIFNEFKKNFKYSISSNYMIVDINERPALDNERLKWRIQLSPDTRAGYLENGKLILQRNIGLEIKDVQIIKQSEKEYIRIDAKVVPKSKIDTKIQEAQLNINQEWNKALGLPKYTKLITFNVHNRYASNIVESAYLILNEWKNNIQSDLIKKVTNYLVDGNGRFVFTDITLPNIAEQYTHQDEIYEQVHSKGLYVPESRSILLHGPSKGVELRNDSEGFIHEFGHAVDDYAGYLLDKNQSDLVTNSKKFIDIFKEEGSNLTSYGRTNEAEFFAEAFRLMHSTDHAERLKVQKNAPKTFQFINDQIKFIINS
BoNT A protease – inhibitors of Botulinum neurotoxin A light chain protease. hit rate 0.17% among 360,000. multiplex microsphere protease substrate cleavage, flow cytometry. AID 588499. inhibition, % at 10 µM
BoNT F protease – inhibitors of Botulinum neurotoxin F light chain protease | Multiplex microsphere protease cleavage assay, flow cytometry | inhibition, % at 10 µM | hit rate 0.22% among 360,000; in the data active = inhibition above about 35%, passing the limit was not always enough; inconclusive = no clear call, values can overlap the other calls
Vc quorum ag – induces V. cholerae light production without autoinducers. hit rate 0.16% among 350,000. AID 588436. V. cholerae BH1578 lux reporter, luminescence, 6 h. activation, % at 18.7 µM; in the data active = activation mostly above about 9.7%, no sharp cut-off; inconclusive = no clear call, values can overlap the other calls; inactive = mostly below about 3.7%
Autofluor counter – counter-screen for toxin protease inhibitors: compound fluorescence; compound autofluorescence counterscreen, microsphere flow cytometry; hits give high values; fluorescence intensity (concentration not given with the values); hit rate 3.1% among 360,000; in the data active = fluorescence intensity above about 16000; inconclusive = no clear call, values can overlap the other calls
BJeLR viability – BJeLR cell viability loss; inhibition, % (concentration not given with the values); BJeLR (HRASV12) viability, CellTiter-Glo ATP luminescence, 48 h; hit rate 0.17% among 300,000; in the data active = inhibition above about 50%; inconclusive = no clear call, values can overlap the other calls
Large screens that a line does not name were inactive. In the library only some 3.7% were active in any assay of this set; here they are far more common. Rule as the data show it, unless noted: active = inhibition above about 30%; inconclusive = no clear call, values can overlap the other calls; inactive = below that.

Cc1cc(NC(=O)CSc2ccc(Cl)cc2)no1	Autofluor counter 22791
COc1ccc(-c2nnc(SCC(=O)/C(C#N)=C(\C)N)o2)cc1	BoNT A protease inconclusive, Autofluor counter 24309
Cc1cc(-n2c(SCC(=O)NCc3cccs3)nc3n[nH]c(C)c3c2=N)ccc1Cl	Autofluor counter 23384
C[C@H](CO)N1C[C@H](C)[C@H](CN(C)Cc2ccncc2)Oc2cc(-c3ccccc3F)ccc2S1(=O)=O	none (no result: BJeLR viability)
COc1cccc(/C=N/Nc2ncnc3scc(-c4ccccc4)c23)c1OC	Autofluor counter 21674
O=C(NCc1cccnc1)C1CCCN(Cc2cnn(-c3ccccc3)c2-n2cccc2)C1 (stereo not drawn)	Autofluor counter 23887
COCCNC(=O)c1ccc2c(c1)CCN2S(C)(=O)=O	Autofluor counter inconclusive (no result: BJeLR viability)
COc1ccc(CNC(=O)C(c2cccs2)N(C(=O)c2csnn2)C2CC2)cc1 (stereo not drawn)	Autofluor counter 24268
C=CCN1C(=O)C(C)(C)Nc2ccccc21	BoNT A protease inconclusive, Autofluor counter 20000
COc1cccc(-c2cc(C(=O)Nc3c(C)nn(Cc4ccccc4C)c3C)no2)c1	Autofluor counter 19715
Cc1c(S(=O)(=O)Nc2ccc3c(c2)OCCO3)c(=O)n(C)c(=O)n1C	none
Cn1c(=O)c2c(nc(NCc3ccco3)n2Cc2ccc(Cl)cc2Cl)n(C)c1=O	Autofluor counter 24075
Cc1cc(C)nc(NC(=O)c2cccc(Cl)c2)n1	Autofluor counter 22692
COc1ccc(-c2cc(C(=O)Nc3c(C)nn(Cc4ccccc4)c3C)no2)cc1	Autofluor counter 24465
Cc1cc(C(F)(F)F)nc(SCC(=O)c2cccc([N+](=O)[O-])c2)n1	Autofluor counter 17551
CC(=O)c1ccc(NC(=O)c2cccs2)cc1	none
O=C(Nc1ccc(F)c(Cl)c1)C1Cc2c(-c3cccc(F)c3)ccnc2O1 (stereo not drawn)	none (no result: BJeLR viability)
CCOC(=S)N/C(=N\S(=O)(=O)c1ccccc1)c1ccccc1	none
c1ccc2c(c1)nc1n2C2(N3CCOCC3)CCCC2C1N1CCOCC1 (stereo not drawn)	Autofluor counter 20620 (no result: BJeLR viability)
CC1=C(C(=O)OC(C)C)C(c2cccnc2)C2=C(CCCC2=O)N1 (stereo not drawn)	none
COCCNC(=O)C1(C)CCN(C(=O)c2sc(-c3ccccc3)nc2C)C1 (stereo not drawn)	none (no result: BJeLR viability)
CN(C)c1ncc(C(=O)O)cn1	Autofluor counter 16816
O=C(Nc1ccc2c(c1)OCO2)C1CCCN(c2nc3ccccc3s2)C1 (stereo not drawn)	Autofluor counter 18282
COc1cc(OC)cc(-c2nnc(SCc3cccc(C(=O)O)c3)o2)c1	Autofluor counter 22846
COc1ccc(CNC(=O)c2cccc3c(-c4cnn(C)c4)coc23)cc1OC	none (no result: BJeLR viability)
Cc1ccc(-n2ncc(C(=O)NCc3ccc4c(c3)OCO4)c2NC(=O)c2ccco2)cc1C	BoNT A protease inconclusive, Autofluor counter 21894
Cc1ccc(CCNC(=O)c2ccc(CS(=O)(=O)Cc3ccccc3F)o2)cc1	Autofluor counter 23305
O=C(Nc1cccc(Cl)c1N1CCCC1)c1ccc(Br)o1	Autofluor counter 21468
NS(=O)(=O)c1cccc(NC(=O)Cn2cnc3ccccc3c2=O)c1	Autofluor counter 20676
COc1cc([C@@H]2c3cc4c(cc3[C@@H](NC3CCN(Cc5ccccc5)CC3)[C@H]3COC(=O)[C@H]23)OCO4)cc(OC)c1O	BJeLR viability 86.2 (no result: Anthrax LF prot, BoNT A protease, BoNT F protease, Vc quorum ag, Autofluor counter)
CCCCN1CC(COCc2ccccc2)Oc2cccc(OCc3ccc(OC)cc3)c2S1(=O)=O (stereo not drawn)	none (no result: BJeLR viability)
Nc1nc2c(ncn2[C@@H]2O[C@H](CNCc3ccc(Oc4cc(-n5cccn5)ncn4)cc3)[C@@H](O)[C@H]2O)c(=O)[nH]1	none (no result: Vc quorum ag, BJeLR viability)
CCCCNC(=O)C1(C)CCN1C(=O)c1cccc(OC(C)=O)c1C (stereo not drawn)	none (no result: BJeLR viability)
O=C(NCCCN1CCOCC1)c1ccc(NC(=O)C2COc3ccccc3O2)cc1 (stereo not drawn)	none
O=C(O)CSc1nnc(C2COc3ccccc3O2)n1-c1ccccc1 (stereo not drawn)	Autofluor counter 19815
CCn1c(SCC(=O)NCc2ccccc2)nnc1-c1c[nH]c2ccccc12	Autofluor counter 22868
Cc1nnc(SCC(=O)NC2(C#N)CCCCC2)n1N	none (no result: BJeLR viability)
C[C@H]1CN([C@@H](C)CO)S(=O)(=O)c2ccc(C#Cc3cccnc3)cc2O[C@@H]1CN(C)C(=O)Nc1ccc2c(c1)OCO2	none (no result: BJeLR viability)
Cc1cc(C)nc(SCc2nnc(SCC(=O)Nc3nc(-c4ccccc4)cs3)n2C)n1	none
CCOc1ccc(NC(=O)NC2CCCCCCC2)cc1	none (no result: BJeLR viability)
O=[N+]([O-])c1ccccc1C=NNc1ccccc1	none (no result: BJeLR viability)
C[C@H]1CN([C@@H](C)CO)C(=O)c2cc(Br)cnc2O[C@@H]1CN(C)C(=O)c1ccncc1	none (no result: BJeLR viability)
COc1ccc(N(CC(=O)NC2CCCC2)C(=O)Cn2nnc(-c3ccc(C)cc3)n2)cc1OC	Autofluor counter 16197
CC(=O)Nc1nonc1-c1ccccc1	BoNT A protease inconclusive, Autofluor counter 20934
Cc1cc(C)n2nc(S(=O)(=O)N(C)Cc3ccccc3)nc2n1	BoNT A protease inconclusive, Autofluor counter 19864
NC(=O)c1cnn2c(C(F)(F)F)cc(-c3ccc(F)cc3)nc12	Autofluor counter 22634
Cc1cc(NC(=O)CSc2nc(-c3ccc(Cl)cc3)cs2)no1	BoNT A protease inconclusive, Autofluor counter 20504
COc1cccc(C(CC(=O)Nc2cccc3ccccc23)NC(=O)c2ccccc2)c1 (stereo not drawn)	Autofluor counter 19845
CCc1cccc(CC)c1NC(=O)C1CN(S(=O)(=O)c2ccccc2)CCN1S(=O)(=O)c1ccccc1 (stereo not drawn)	none
O=C(OCc1nc2ccccc2[nH]1)C12CC3CC(CC(C3)C1)C2	Autofluor counter 17109
COc1ccc(-c2noc(CCC(=O)N3CCN(c4cccc(OC)c4)CC3)n2)cc1	none (no result: BJeLR viability)
O=C(NCc1cccs1)c1nc2c(nnn2Cc2ccc(F)cc2)c(=O)[nH]1	Autofluor counter 16259
COc1ccc(NC(=O)C(C)N2c3cccc4cccc(c34)S2(=O)=O)cc1 (stereo not drawn)	Autofluor counter 22225
CN1OC[C@@H]2CN(C(=O)Nc3ccccc3)[C@H](c3ccc(N4CCCCC4)cc3)C[C@@H]21	none (no result: Vc quorum ag, BJeLR viability)
CC1=C(C#N)C(NC(=O)c2ccc(C)cc2)(C(F)(F)F)C(=O)N1 (stereo not drawn)	Autofluor counter 19042
Cc1cc(C)n(CC(=O)n2nc(C)cc2C)n1	none
CC(=O)N(C(C)=O)c1ccc2nc(C)[nH]c(=O)c2c1	none
CC(=O)c1cccc(-c2ccnc3c2CC(C(=O)Nc2ccc(F)c(Cl)c2)O3)c1 (stereo not drawn)	none (no result: BJeLR viability)
CC(C)C[C@@H]1COc2cccc(N3CCSCC3)c2S(=O)(=O)N1	none (no result: Vc quorum ag, BJeLR viability)
COc1cccc(CC(=O)NC2CCCN(Cc3ccc(Cl)cc3)C2)c1 (stereo not drawn)	BoNT F protease inconclusive
Cc1ccccc1NS(=O)(=O)c1cc(C(=O)NCc2ccco2)ccc1C	none
Nc1nc(SCC(=O)NCC2CCCO2)n[nH]1 (stereo not drawn)	none
CCOC(=O)N(C)c1c(CC)nc2c(OCc3ccccc3C)cccn12	none (no result: BJeLR viability)
